Assay results: PubChem BioAssay (EPA / NIEHS)
The source holds several records for some structures; these can differ, active in one and inactive in another. Calls of active or inactive are those of the source. The calls were made as follows: active = hit-call score of the fitted dose curve at least 0.9, where 1 is the maximum; inactive = score below 0.9.

How the values were obtained:
[1] = read-out: C-C motif chemokine 2 (Homo sapiens) (UniProt P13500); test: BSK_KF3CT_MCP1: BioMAP Diversity Plus: KF3CT Assay for Monocyte Chemoattractant Protein 1 (MCP1/CCL2) Biomarker Activity (AID 2283073); details: primary human keratinocytes with fibroblasts; actives raise or lower the signal
Outline: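 Human keratinocyte–foreskin fibroblast co-culture; MCP-1 measured by ELISA 24 h after dosing. Bidirectional fit vs DMSO; cytotoxicity tracked by SRB total protein in parallel cultures.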

[2] = read-out: Matrix Metallopeptidase 9 (MMP9), MMP9 (gene 4318); test: BSK_KF3CT_MMP9: BioMAP Diversity Plus: KF3CT Assay for Matrix Metallopeptidase 9 (MMP9) Biomarker Activity (AID 2283074); details: primary human keratinocytes with fibroblasts; actives raise or lower the signal;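 as to AC50: MMP9 protein level quantified by ELISA in the co-culture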
Outline: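 ELISA read-out of MMP-9 at 24 h post-dosing in a co-culture of human skin keratinocytes and foreskin fibroblasts. Gain or loss of signal was fitted in both directions against DMSO.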

[3] = read-out: urokinase plasminogen activator (uPA), PLAU (gene 5328); test: BSK_KF3CT_uPA: BioMAP Diversity Plus: KF3CT Assay for urokinase plasminogen activator (uPA) Biomarker Activity (AID 2283075); details: primary human keratinocytes with fibroblasts; actives raise or lower the signal
Outline: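 Skin co-culture (keratinocytes + foreskin fibroblasts), human primary; 24 h post-dose; uPA by ELISA; gain/loss fit vs DMSO baseline.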

[4] = read-out: CD40, CD40 (gene 958); test: BSK_LPS_CD40: BioMAP Diversity Plus: LPS Assay for CD40 Biomarker Activity (AID 2283076); details: primary human HUVEC with PBMC; actives raise or lower the signal
Outline: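 HUVEC plus PBMC co-culture stimulated with LPS; CD40 quantified by ELISA 24 h after compound dosing. Fitting was bidirectional relative to DMSO. SRB staining of parallel cultures flagged overt cytotoxicity.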

[5] = read-out: E-selectin (Homo sapiens) (UniProt P16581); test: BSK_LPS_Eselectin: BioMAP Diversity Plus: LPS Assay for Eselectin Biomarker Activity (AID 2283077); details: primary human HUVEC with PBMC; actives raise or lower the signal
Outline: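 Human umbilical vein endothelial cells co-cultured with PBMC under LPS stimulation; cell-surface E-selectin measured by ELISA 24 h after dosing. Change in either direction versus DMSO, with SRB total-protein staining in parallel cultures for cytotoxicity.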

[6] = read-out: Interleukin-8 (IL8), CXCL8 (gene 3576); test: BSK_LPS_IL8: BioMAP Diversity Plus: LPS Assay for Interleukin-8 (IL8) Biomarker Activity (AID 2283078); details: primary human HUVEC with PBMC; actives raise or lower the signal
Outline: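 Human umbilical vein endothelial cells co-cultured with PBMC, LPS-stimulated, exposed to compound for 24 h. IL-8 quantified by ELISA; fitted in both directions against DMSO, with SRB total-protein staining of parallel cultures for cytotoxicity.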

[7] = BSK_LPS_SRB: Viability Assessment in the BioMAP Diversity Plus: LPS Assay (AID 2283079); details: primary human HUVEC with PBMC;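 also: total protein by sulforhodamine B absorbance as a cytotoxicity measure; measured one day after compound addition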
Outline: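 Co-culture of human umbilical vein endothelial cells and PBMC, read 24 h after dosing. Total protein by 0.1% SRB staining after 10% TCA fixation, absorbance at 560 nm; bidirectional fit against DMSO.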

[8] = read-out: Interleukin-1 alpha (IL1a), IL1A (gene 3552); test: BSK_LPS_IL1a: BioMAP Diversity Plus: LPS Assay for Interleukin-1 alpha (IL1a) Biomarker Activity (AID 2283080); details: primary human HUVEC with PBMC; actives raise or lower the signal
Outline: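 Human umbilical vein endothelial cells co-cultured with PBMC and stimulated with LPS; IL-1a measured by ELISA 24 h after dosing. Bidirectional fitting against DMSO; cytotoxicity checked by SRB staining in parallel cultures.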

[9] = read-out: Monocyte Chemoattractant Protein-1 (MCP1), CCL2 (gene 6347); test: BSK_LPS_MCP1: BioMAP Diversity Plus: LPS Assay for Monocyte Chemoattractant Protein-1 (MCP1) Biomarker Activity (AID 2283081); details: primary human HUVEC with PBMC; actives raise or lower the signal;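 as to AC50: secreted MCP-1 protein quantified by ELISA in culture supernatant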
Outline: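 Human umbilical vein endothelial cells co-cultured with PBMC, LPS-stimulated; secreted MCP-1 measured by ELISA 24 h after compound addition. Bidirectional curve fitting against DMSO baseline; SRB total-protein staining in parallel cultures for cytotoxicity.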

[10] = BSK_LPS_PGE2: BioMAP Diversity Plus: LPS Assay for Prostaglandin E2 (PGE2) Biomarker Activity (AID 2283082); details: primary human HUVEC with PBMC; actives raise or lower the signal
Outline: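 Primary human endothelial cells and blood mononuclear cells, co-cultured with LPS, receive test chemical; PGE2 ELISA follows at 24 h, with SRB-stained parallel cultures flagging cytotoxicity.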

[11] = read-out: Macrophage colony-stimulating factor (MCSF), CSF1 (gene 1435); test: BSK_LPS_MCSF: BioMAP Diversity Plus: LPS Assay for Macrophage colony-stimulating factor (MCSF) Biomarker Activity (AID 2283083); details: primary human HUVEC with PBMC; actives raise or lower the signal
Outline: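 HUVEC–PBMC co-culture, M-CSF measured by ELISA 24 h after chemical dosing. Fitted in both directions relative to DMSO as negative control; overt cytotoxicity assessed by SRB total-protein staining in parallel cultures.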

[12] = read-out: Tissue Factor, F3 (gene 2152); test: BSK_LPS_TissueFactor: BioMAP Diversity Plus: LPS Assay for Tissue Factor Biomarker Activity (AID 2283084); details: primary human HUVEC with PBMC; actives raise or lower the signal
Outline: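 Human umbilical vein endothelial cells co-cultured with PBMC were dosed with compound. Cell-surface CD142 was measured by ELISA 24 h later. Activity was fitted bidirectionally against DMSO, with SRB total-protein staining in parallel cultures for cytotoxicity.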

[13] = read-out: Vascular cell adhesion molecule 1 (VCAM1), VCAM1 (gene 7412); test: BSK_LPS_VCAM1: BioMAP Diversity Plus: LPS Assay for Vascular cell adhesion molecule 1 (VCAM1) Biomarker Activity (AID 2283086); details: primary human HUVEC with PBMC; actives raise or lower the signal
Outline: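 Measured by ELISA: VCAM-1 in LPS-activated HUVEC/PBMC co-cultures 24 h after treatment. Values reflect bidirectional fitting with DMSO as baseline.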

[14] = read-out: CD38, CD38 (gene 952); test: BSK_SAg_CD38: BioMAP Diversity Plus: SAg Assay for CD38 Biomarker Activity (AID 2283087); details: primary human HUVEC with PBMC; actives raise or lower the signal
Outline: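 Measures CD38 on a human endothelial/PBMC co-culture driven by SEB and TSST-1, 24 h after compound exposure, using ELISA with fluorescence detection; DMSO defines baseline for bidirectional curve fitting.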

[15] = read-out: CD40, CD40 (gene 958); test: BSK_SAg_CD40: BioMAP Diversity Plus: SAg Assay for CD40 Biomarker Activity (AID 2283088); details: primary human HUVEC with PBMC; actives raise or lower the signal
Outline: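 HUVEC plus PBMC co-culture, superantigen-activated, with CD40 read by ELISA 24 h after dosing. Curves fitted in both directions against DMSO. Overt cytotoxicity checked by parallel SRB total-protein staining.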

[16] = read-out: CD69, CD69 (gene 969); test: BSK_SAg_CD69: BioMAP Diversity Plus: SAg Assay for CD69 Biomarker Activity (AID 2283089); details: primary human HUVEC with PBMC; actives raise or lower the signal;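 as to AC50: cell surface CD69 protein quantified by ELISA with fluorescence detection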
Outline: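 Values derive from bidirectional fitting relative to DMSO vehicle. Cells: umbilical vein endothelium plus peripheral blood mononuclear cells, treated 24 h before fluorescent ELISA for CD69.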

[17] = read-out: Monocyte Chemoattractant Protein-1 (MCP1), CCL2 (gene 6347); test: BSK_SAg_MCP1: BioMAP Diversity Plus: SAg Assay for Monocyte Chemoattractant Protein-1 (MCP1) Biomarker Activity (AID 2283090); details: primary human HUVEC with PBMC; actives raise or lower the signal
Outline: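 Values derive from bidirectional fitting of ELISA-measured MCP1 against DMSO controls. Readings were taken 24 h after dosing human vascular endothelial cells co-cultured with peripheral blood mononuclear cells under superantigen stimulation.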

[18] = read-out: E-selectin (Homo sapiens) (UniProt P16581); test: BSK_SAg_Eselectin: BioMAP Diversity Plus: SAg Assay for Eselectin Biomarker Activity (AID 2283091); details: primary human HUVEC with PBMC; actives raise or lower the signal
Outline: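 Human umbilical vein endothelial cells co-cultured with peripheral blood mononuclear cells, SAg system. E-selectin is measured by ELISA 24 h after dosing and fitted bidirectionally against DMSO. Cytotoxicity is checked by SRB staining of parallel cultures.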

[19] = read-out: Transforming growth factor beta 1 (TGFb1), TGFB1 (gene 7040); test: BSK_KF3CT_TGFb1: BioMAP Diversity Plus: KF3CT Assay for Transforming growth factor beta 1 (TGFb1) Biomarker Activity (AID 2283072); details: primary human keratinocytes with fibroblasts; actives raise or lower the signal
Outline: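 TGF-b1 ELISA on a 24 h dosed co-culture of human keratinocytes and foreskin fibroblasts; cytotoxicity tracked in parallel cultures by SRB staining.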

[20] = read-out: Tumor necrosis factor (Homo sapiens) (UniProt P01375); test: BSK_LPS_TNFa: BioMAP Diversity Plus: LPS Assay for Tumour Necrosis Factor alpha (TNFa) Biomarker Activity (AID 2283085); details: primary human HUVEC with PBMC; actives raise or lower the signal
Outline: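 ELISA-based TNFa endpoint in a human endothelial–PBMC co-culture sampled 24 h post-exposure. Curves were fitted in both directions using DMSO as baseline of activity.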

Measured: AC50

Chain of E-selectin (Homo sapiens) (P16581 whole entry, looked up): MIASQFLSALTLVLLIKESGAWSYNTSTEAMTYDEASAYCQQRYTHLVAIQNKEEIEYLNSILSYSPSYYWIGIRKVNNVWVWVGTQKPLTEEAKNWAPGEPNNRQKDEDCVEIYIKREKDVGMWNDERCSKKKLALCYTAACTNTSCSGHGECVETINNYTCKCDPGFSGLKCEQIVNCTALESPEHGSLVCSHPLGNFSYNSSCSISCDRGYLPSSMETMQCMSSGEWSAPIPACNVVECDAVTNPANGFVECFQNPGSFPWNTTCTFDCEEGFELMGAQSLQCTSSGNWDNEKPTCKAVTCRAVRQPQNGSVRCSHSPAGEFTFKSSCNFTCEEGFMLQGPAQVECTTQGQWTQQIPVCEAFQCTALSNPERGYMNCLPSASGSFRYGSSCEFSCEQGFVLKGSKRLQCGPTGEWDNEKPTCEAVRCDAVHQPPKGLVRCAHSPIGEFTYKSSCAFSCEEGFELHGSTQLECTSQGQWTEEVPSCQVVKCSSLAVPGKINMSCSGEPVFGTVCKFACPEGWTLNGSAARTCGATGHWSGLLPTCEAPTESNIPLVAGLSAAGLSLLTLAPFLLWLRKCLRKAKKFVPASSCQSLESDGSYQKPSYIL
Chain of Tumor necrosis factor (Homo sapiens) (P01375 whole entry, looked up): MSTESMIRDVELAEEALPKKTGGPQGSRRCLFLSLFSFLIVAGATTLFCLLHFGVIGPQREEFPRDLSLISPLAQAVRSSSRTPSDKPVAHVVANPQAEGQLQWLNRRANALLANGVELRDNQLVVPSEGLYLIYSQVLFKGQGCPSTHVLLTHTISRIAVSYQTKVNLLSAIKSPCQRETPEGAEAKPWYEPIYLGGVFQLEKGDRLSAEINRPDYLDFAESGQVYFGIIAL

CCCCOC(=O)COC(=O)c1ccccc1C(=O)OCCCC
not listed: [19] | [20]
inactive: all other assays above

O=C1C=CC(=O)c2ccccc21
inactive: [10]
active: [19] 1810 nM | [1] 3450 nM | [2] 5160 nM | [3] 2860 nM | [4] 1370 nM | [5] 1440 nM | [6] 1370 nM | [7] 5330 nM | [8] 1070 nM | [9] 2700 nM | [11] 1820 nM | [12] 1520 nM | [13] 2000 nM | [14] 1040 nM | [15] 2170 nM | [16] 836 nM | [17] 2390 nM | [18] 1120 nM

CN(C)C(=S)S
not listed: [1] | [20]
inactive: all other assays above

O=C(Cc1ccccc1)OCCc1ccccc1
inactive: [1] | [2] | [3] | [4] | [5] | [6] | [7] | [8] | [9] | [10] | [11] | [12] | [20] | [13] | [14] | [15] | [16] | [17] | [18]
active: [8] 3970 nM

Oc1c(Cl)cc(Cl)cc1Cl
active: [15] 13300 nM
not listed: [20]
inactive: all other assays above

Clc1cccc(Cl)c1
not listed: [20]
inactive: all other assays above

COc1ccccc1N
not listed: [20]
inactive: all other assays above

CC(C=O)Cc1ccc2c(c1)OCO2 (stereo not drawn)
not listed: [20]
inactive: all other assays above

OCCN(CCO)CCO
not listed: [20]
inactive: all other assays above

CCCCCCCCCCCCN(C)C
not listed: [20]
inactive: all other assays above

NC(=O)CCl
not listed: [20]
inactive: all other assays above
